High-throughput results as filed in PubChem BioAssay.
Pf growth 48h = Primary qHTS for delayed death inhibitors of the malarial parasite plastid, 48 hour incubation; AID 504832, 2011; 310,000 tested, 5.9% active; P. falciparum luciferase growth in erythrocytes, 48 h; Potency, µM (doses to about 28.7 µM), inactives show at the top dose activity change, negative = inhibition, hits mostly inhibitors; also: potency is read from the fitted curve at half-maximal effect; % is scaled to controls: 0 for no effect and ±100 for the full control effect
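Luminescence readout; reporter = integrated firefly luciferase in P. falciparum. RBC culture at 2% hematocrit, 0.1% parasitemia final, 37 C/5% CO2; decreased signal taken as growth inhibition.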
NS1 inh = qHTS Assay for Inhibitors of Influenza NS1 Protein Function | Potency, µM (titrated, usually from 46.1 µM), for the others: top-dose activity, positive = more growth | 270,000 tested, 0.4% active; calls by dose curve; also: potency is read from the fitted curve at half-maximal effect; actives are rising curves; nearly all actives have a fitted effect of over 50% in size
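S. cerevisiae expressing influenza A NS1, grown in glucose, washed, then diluted 1:100 into pH 6.0 -URA galactose medium with 23 nl compound. Growth recovery read as OD600; NS1-free strain serves as control.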
SARS PLP yeast = qHTS of Yeast-based Assay for SARS-CoV PLP; Potency, µM (highest dose often 32.9 µM), without a hit: at the highest dose activity, positive = growth rescue, actives largely listed as activators; 330,000 tested, 0.19% active; AID 485353, 2010; S. cerevisiae expressing SARS-CoV PLpro, growth rescue; calls by dose curve; also: potency is read from the fitted curve at half-maximal effect; 0% is about no effect; nearly all actives have a fitted effect of over 55% in size
Shiga inhibitor = A qHTS for Small Molecule Inhibitors of Shiga Toxin | Vero cells, Shiga toxin protein synthesis inhibition reporter | inhibition, % at 38.7 µM | 290,000 tested, 9.2% active; in the data active = inhibition mostly above about 28%, no sharp cut-off; inactive = mostly below about 43%; also: 0% is about no effect
Pf growth 96h = Primary qHTS for delayed death inhibitors of the malarial parasite plastid, 96 hour incubation; P. falciparum luciferase reporter growth, 96 h; Potency, µM (highest dose often 28.7 µM), inactives show at the highest dose activity change, negative = inhibition, usual class: inhibitors; 320,000 tested, 6.9% active; also: potency is read from the fitted curve at half-maximal effect; % is scaled to controls: 0 for no effect and ±100 for the full control effect
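Erythrocytes infected with luciferase-expressing P. falciparum were dispensed at 2% hematocrit and 0.05% parasitemia (final), then incubated with compounds 96 hours at 37 C in 5% CO2. Luminescence after detection reagent addition reported growth.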
CHX counter = Cycloheximide Counterscreen for Small Molecule Inhibitors of Shiga Toxin | 300,000 tested, 12% active | cell reporter, cycloheximide protein synthesis inhibition counterscreen | AID 2314, 2010 | max response, %; in the data active = max response mostly above about 13%, no sharp cut-off; inactive = mostly below about 14%; also: read at 38.3 µM for the half of the compounds with a filed dose; 0% is about no effect
* marks the source's active call; other numbers are inactive results; i = inactive; ? = inconclusive; . = no result shown; [ ] = remark or other dose. A selection: hits, their analogues and other compounds. The true share with any hit is near 21%. Unless noted, calls follow the shape of the dose curve; as a rule, active = well fitted inhibition curve with a large enough effect; inconclusive = small, poorly fitted or top-dose-only effect, or another doubt; inactive = no such curve, though single readings can be large or run the other way.

SMILES | Pf growth 48h | NS1 inh | SARS PLP yeast | Shiga inhibitor | Pf growth 96h | CHX counter
CCN(Cc1ccncc1)C(=O)C1CCN(S(=O)(=O)c2cccs2)CC1 | . | 3.0% | 3.0% | -2.9 | -17.3% | -1.4
COc1ccc(NC(=O)c2ccc3ccccc3c2)cc1 | 286.8% | 5.4% | 1.2% | . | ? | 36.7*
CSc1ccc(/C=C(\NC(=O)c2ccccc2)C(=O)NCCN2CCOCC2)cc1 | -7.0% | 0.0% | 1.8% | -4.4 | -0.8% | -3.6
COc1cccc(Nc2ncnc3ccccc23)c1 | 216.8% | -16.5% | -11.3% | 98.7* | . | 30.5*
Cc1ccc(-c2nnn(CC(=O)N(c3ccccc3)C(C(=O)NCC3CCCO3)c3cccs3)n2)o1 (stereo not drawn) | 59.0% | . | 0.3% | 4.3 | 10.4µM* | -1.8
CCOc1ccc(/C=N/NC(=O)c2ccc(CSc3nc4ccccc4[nH]3)cc2)cc1 | 6.0% | ? | -6.4% | 43.3* | 0.0% | 20.7*
c1ccc(COc2cccc(CNCc3cccnc3)c2)cc1 | ? | 3.9% | 0.1% | 12.6 | 6.6% | 8.9
C=CCNC(=S)N/N=C(\C)c1ccccn1 | . | -166.5% | -38.0% | 54.3 | 0.0029µM* | 17.0
N=C(N)SCc1ccc(Cl)cc1Cl | ? | 8.0% | 9.2% | -12.5 | 10.4µM* | 3.0
CC(=O)c1ccc(-n2nncc2C(C)(C)C)cc1 | 35.3% | -13.8% | -4.9% | -10.7 | -26.6% | -1.5
COc1cccc(C2C(C(C)=O)=C(C)Nc3ncnn32)c1 (stereo not drawn) | -2.4% | 2.5% | -1.0% | 49.4 | 78.8% | -1.9
O=C(c1cc(-c2cccc(O)c2)on1)N1CCN(C(c2ccccc2)c2ccccc2)CC1 | 1.85µM* | -139.3% | -13.2% | -8.9 | ? | -2.5
COc1ccc(CN2CCC(=O)N(CCO)CC2)cc1OC | -1.9% | 10.6% | 1.4% | 12.1 | 24.1% | 2.5
O=C(NCCc1nnc2ccc(NCCCN3CCOCC3)nn12)c1ccccc1F | 6.9% | 10.4% | 2.1% | -7.3 | 34.4% | 1.3
CCCN1C(=O)/C(=C\C=C2\N(CC)c3ccccc3C2(C)C)SC1=S | 5.22µM* | -1.6% | -0.4% | -5.4 | -3.7% | -0.4
COc1ccc(N2CCN(c3nc4ccccn4c(=O)c3C=O)CC2)cc1 | 14.0% | -2.9% | 6.3% | 16.0 | -0.2% | 13.1*
CCn1c(=O)n(CC(=O)NCC2CCCO2)c(=O)c2c3c(sc21)COC(C)(C)C3 (stereo not drawn) | 7.2% | 11.2% | 9.0% | -9.0 | ? | 16.4
O=C1CS/C(=N/N=C/c2ccccc2)N1c1ccc(O)cc1 | 14.4% | 23.9% | 5.4% | 7.2 | 1.65µM* | -0.7
CCC(=O)Nc1cccc(NC(=S)NC(=O)c2cccs2)c1 | 170.8% | 3.7% | -3.7% | 110.0* | 14.4% | 40.5*
CN(C)S(=O)(=O)N1CCc2ccccc21 | -1.0% | -8.2% | -0.1% | -5.6 | . | -3.1
CC(C)(C)CN1CCNC(=O)C1CC(=O)NCCc1ccccc1F (stereo not drawn) | -13.7% | -1.2% | -0.3% | 26.3 | 1.6% | 2.6
O=C(Nc1nc2c(s1)CCCC2)c1cccs1 | 153.3% | -134.3% | -21.0% | -11.1 | -5.7% | 26.8*
COc1ccc(S(=O)(=O)N2CCOCC2)cc1NC(=O)Cn1nnc2ccccc2c1=O | -15.5% | . | -1.5% | -10.3 | -1.9% | -1.0
O=C(Nc1nc2ccccc2[nH]1)C1CCCC1 | 321.5% | . | 4.9% | 81.2* | -19.2% | 60.5*
Cc1ccc(COC(=O)c2cccc(S(=O)(=O)N3CCCCC3)c2)cc1 | ? | . | -2.3% | . | ? | .
SMILES | Pf growth 48h | NS1 inh | SARS PLP yeast | Shiga inhibitor | Pf growth 96h | CHX counter
COc1ccc(-c2[nH]ncc2CNCCc2ncccc2C)cc1F | 29.2% | 4.7% | 0.1% | -1.4 | ? | 5.6
Cc1cnc(NC(=O)C2CCC(C(C)(C)C)CC2)s1 (stereo not drawn) | 18.1% | 8.2% | -13.5% | 33.1 | ? | 19.7*
O=C1C2C3C=CC(C3)C2C(=O)N1CCN1CCN(S(=O)(=O)/C=C/c2ccccc2)CC1 (stereo not drawn) | -3.5% | 0.5% | -0.3% | 24.3 | 5.86µM* | -3.7
COc1cc(/C=C2\SC(=S)N(CCC(=O)Nc3ccc(O)cc3)C2=O)cc(OC)c1OC | -13.9% | 2.6% | 1.8% | -5.6 | ? | 1.1
Cc1cc(S(=O)(=O)Nc2cc(C)c(O)c(C)c2)c(C)s1 | -5.0% | 18.4% | 14.8% | -6.7 | . | -0.9
CCOC(=O)C1CCN(C(=O)c2oc3ccc4c(c3c2C)C(O)CC2(CCCCC2)O4)CC1 (stereo not drawn) | ? | -4.0% | 2.2% | 1.1 | 0.0% | 9.9
CCOc1ccc(CCNC(=O)CCCn2c(=O)c3cccn3c3cccnc32)cc1OCC | ? | -0.1% | 3.2% | -1.2 | -17.9% | -4.7
COc1ccc(-c2nc(-c3ccccc3)c(-c3cc([N+](=O)[O-])ccc3C)[nH]2)cc1O | 5.22µM* | 21.0% | -22.0% | 19.2 | ? | -6.4
CCC(CO)Nc1ncnc2c1cnn2-c1ccc(OC)cc1 (stereo not drawn) | . | 1.1% | -0.3% | 53.4* | 229.2% | 36.8*
COc1ccccc1-c1nn2c(-c3ccccc3Cl)nnc2s1 | ? | 12.6µM* | -3.9% | 22.4 | . | -2.4
COc1ccc(-c2noc(-c3ccc(Cl)cc3[N+](=O)[O-])n2)cc1OC | 57.5% | 13.9% | -3.6% | 15.6 | -21.1% | 16.3*
COc1ccc(-c2oc(=O)c3cc(OC)c(OC)cc3c2C#C[C@]2(O)CC[C@H]3[C@@H]4CCc5cc(OC)ccc5[C@H]4CC[C@@]32C)cc1 | . | . | 2.5% | . | . | .
CCCCNc1c(N)n(CC(C)C)c(=O)[nH]c1=O | 14.7µM* | . | -1.6% | 3.1 | 5.4% | -2.9
CSCC[C@H](NC(=O)CNC(=O)CNC(=O)[C@H](CO)NC(=O)[C@H](CCCNC(=N)N)NC(=O)[C@H](CO)NC(=O)[C@H](CC(C)C)NC(=O)[C@H](CC(C)C)NC(=O)CNC(=O)[C@H](C)NC(=O)[C@H](CC(C)C)NC(=O)[C@H](CCCNC(=N)N)NC(=O)[C@H](Cc1cnc[nH]1)NC(=O)[C@@H](NC(=O)[C@@H](N)C(C)C)[C@@H](C)O)C(=O)N[C@H](C(=O)N[C@@H](CCCCN)C(=O)N[C@@H](CO)C(=O)N[C@@H](CC(N)=O)C(=O)N[C@@H](Cc1ccccc1)C(=O)N[C@H](C(=O)N1CCC[C@H]1C(=O)N[C@H](C(=O)N[C@@H](CC(N)=O)C(=O)N[C@H](C(=O)NCC(=O)N[C@@H](CO)C(=O)N[C@@H](CCCCN)C(=O)N[C@@H](C)C(=O)N[C@@H](Cc1ccccc1)C(N)=O)C(C)C)[C@@H](C)O)C(C)C)C(C)C | . | . | . | 8.3 | . | -3.5
Clc1ccc2c(NCc3ccccn3)ccnc2c1 | 0.657µM* | 2.7% | -0.4% | -13.2 | 0.465µM* | -3.5
CC1CCN(C(=O)C2CCCN(c3ncnc4c3nc3n4CCCCC3)C2)CC1 (stereo not drawn) | -21.7% | -24.1% | ? | -6.4 | 9.28µM* | -1.9
COC(=O)/C=C/c1ccc(-n2ccnc2)cc1 | 73.6% | . | 0.2% | 38.3* | 19.3% | 39.7*
S=C(NCc1ccccc1)NNc1nc2ccccc2[nH]1 | ? | . | 2.9% | 34.0 | ? | 14.4
COc1ccc(/C=N/Nc2nc(C)cc(=O)[nH]2)cc1OC | ? | 14.8% | -9.4% | -4.7 | ? | -2.1
Fc1ccccc1CSc1nnc2ccc(-c3ccncc3)nn12 | 6.3% | . | 0.6% | 6.3 | ? | 12.7
CN1CCC(Nc2ncc3ncnc(Nc4ccc(F)c(Cl)c4)c3n2)CC1 | 1.69µM* | . | . | -5.8 | 3.38µM* | -2.1
O=C(COc1ccc2c(c1)oc(=O)c1ccccc12)NCCCN1CCOCC1 | ? | -1.3% | 0.5% | 11.7 | ? | 5.9
Cc1onc(-c2c(Cl)cccc2Cl)c1C(=O)N1CCc2ccccc2C1 | 10.4µM* | -17.5% | 0.1% | -26.0 | 7.38µM* | -3.2
C=CC(C)(C)c1cc2cc3ccoc3cc2oc1=O | 25.8% | -30.8% | -19.6% | 14.0 | 12.6% | 10.8
